# Where a name gives a salt, the structure may show the parent alone. ± gives the standard deviation of the averaged measurements.
# Key:
# [1] = system: MDA-MB-231; assay: cell viability relative to vehicle unstimulated control (fraction); higher = more viable cells; conditions: pre-treatment time: 18 h then 24 h IFNg/TNF
# [2] = system: MDA-MB-231; assay: kynurenine production, fold change vs DMSO IFNg/TNF control; higher = more kynurenine produced (less inhibition); conditions: pre-treatment time: 18 h then 24 h IFNg/TNF
# Method in brief: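 Fold change over cytokine-stimulated vehicle wells on the same plate is the measure used for kynurenine production, averaged across duplicate plates in the first screening round. MDA-MB-231 cells, seeded 24 h beforehand at 7 × 10^4/well in 96-well plates, were pre-treated 18 h with each natural product in 0.1% DMSO and stimulated 24 h at 37°C with IFNγ (1 U/ml) and TNF (6.25 ng/ml). Supernatants were read at 492 nm following trichloroacetic acid and p-dimethylaminobenzaldehyde treatment, against 0–100 μM standards.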
# 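Wherever cell viability relative to vehicle unstimulated control is given: viability of the cells left after supernatant collection, read with Deep Blue dye added for 4 h, as absorbance at 570 nm minus 600 nm.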
SMILES,cell viability [1],kynurenine production [2]
CC(=O)OC/C=C(C)/C=C/C=C(C)/C=C/C1=C(C)CCCC1(C)C [Retinyl acetate] (compound dose: 10 uM),0.9487 ± 0.0087,0.753 ± 0.084
C[C@@H]1O[C@@H](O[C@@H]2[C@H](O)[C@@H](O)[C@H](O[C@H]3CC[C@@]4(C)C(CC[C@]5(C)C4C=C[C@]46OC[C@@]7(CCC(C)(C)CC74)[C@@H](O)C[C@]65C)C3(C)C)O[C@@H]2CO[C@@H]2O[C@H](CO)[C@@H](O)[C@H](O)[C@H]2O)[C@H](O)[C@H](O)[C@H]1O (stereo partly specified) [Saikosaponin C] (compound dose: 10 uM),0.928 ± 0.063,1.13 ± 0.18
CC1=CCC2CC1C2(C)C (stereo not drawn) [(-)-α-Pinene] (compound dose: 10 uM),1.01 ± 0.035,1.21 ± 0.14
C=C(C)[C@@H]1CC[C@]2(C=O)CC[C@]3(C)[C@H](CC[C@@H]4[C@@]5(C)CC[C@H](O)C(C)(C)[C@@H]5CC[C@]43C)[C@@H]12 [Betulinaldehyde] (compound dose: 10 uM),1.005 ± 0.0091,0.697 ± 0.12
C=C(C(=O)O)[C@@H]1CC[C@@H](C)[C@@H]2CCC(C)=C[C@@H]21 [Artemisinic acid] (compound dose: 10 uM),1.08 ± 0.11,0.889 ± 0.031
C[C@H](CC[C@@H](O[C@@H]1O[C@H](CO)[C@@H](O)[C@H](O)[C@H]1O)C(C)(C)O)[C@H]1CC[C@@]2(C)[C@@H]3CC=C4[C@@H](CC[C@H](O)C4(C)C)[C@]3(C)[C@H](O)C[C@]12C [Mogroside I A1] (compound dose: 10 uM),0.881 ± 0.068,0.921 ± 0.21
C[C@@H]1CC[C@]2(C(=O)O)CC[C@]3(C)C(=CC[C@@H]4[C@@]5(C)CC[C@H](O)[C@@](C)(CO)[C@@H]5CC[C@]43C)[C@@H]2[C@]1(C)O [Rotundic acid] (compound dose: 10 uM),0.8829 ± 0.0033,0.929 ± 0.021
CC(CC(=O)C[C@@H](C)[C@H]1CC(=O)[C@@]2(C)C3=C(C(=O)[C@@H](O)[C@]12C)[C@@]1(C)CC[C@H](O)C(C)(C)[C@@H]1C[C@@H]3O)C(=O)O (stereo partly specified) [Ganoderic acid G] (compound dose: 10 uM),1.1 ± 0.058,0.973 ± 0.16
CC(=O)OC1COC(OC2CCC34CC35CCC3(C)C(C6(C)CCC(C(C)(C)O)O6)C(O)CC3(C)C5CC(OC3OC(CO)C(O)C(O)C3O)C4C2(C)C)C(OC(C)=O)C1O (stereo unspecified) [Isoastragaloside I] (compound dose: 10 uM),0.983 ± 0.0057,0.925 ± 0.059
CC(C)(O)CCC(=O)[C@](C)(O)C1[C@H](O)C[C@@]2(C)[C@@H]3CC=C4[C@@H](C[C@H](O)[C@@H](O)C4(C)C)[C@]3(C)C(=O)C[C@]12C (stereo partly specified) [Cucurbitacin IIb] (compound dose: 10 uM),0.943 ± 0.021,0.826 ± 0.27
"CCCCC/C=C\C=C\C(=O)O[C@H]1C(C)=C[C@]23C(=O)[C@@H](C=C(CO)[C@@H](O)[C@]12O)[C@H]1[C@@H](C[C@H]3C)C1(C)C [3-O-(2'E,4'ZDecadienoyl) ingenol] (compound dose: 10 uM)",1 ± 0.09,1.022 ± 0.0084
C=C1C[C@@]23CC[C@H]4[C@@](C)(CCC[C@@]4(C)C(=O)O[C@@H]4O[C@H](CO)[C@@H](O)[C@H](O[C@@H]5O[C@H](CO)[C@@H](O)[C@H](O)[C@H]5O)[C@H]4O[C@@H]4O[C@H](CO)[C@@H](O)[C@H](O)[C@H]4O)[C@@H]2CC[C@]1(O[C@@H]1O[C@H](CO)[C@@H](O)[C@H](O[C@@H]2O[C@H](CO)[C@@H](O)[C@H](O)[C@H]2O)[C@H]1O[C@@H]1O[C@H](CO)[C@@H](O)[C@H](O)[C@H]1O)C3 [Rebaudioside M] (compound dose: 10 uM),0.939 ± 0.012,0.742 ± 0.12
CC(C)=CCC[C@](C)(O)[C@H]1CC[C@]2(C)[C@@H]1[C@H](O)C[C@@H]1[C@@]3(C)CC[C@H](O)C(C)(C)[C@@H]3[C@@H](O[C@@H]3O[C@H](CO)[C@@H](O)[C@H](O)[C@H]3O[C@@H]3O[C@H](CO)[C@@H](O)[C@H](O)[C@H]3O)C[C@]12C [Ginsenoside Rf] (compound dose: 10 uM),0.9642 ± 0.0068,0.749 ± 0.17
O=C1C[C@@H](c2ccc(O)cc2)Oc2cc(O)cc(O)c21 [Naringenin] (compound dose: 10 uM),0.921 ± 0.013,0.772 ± 0.011
CC(/C=C/C=C(\C)C(=O)O[C@@H]1O[C@H](CO)[C@@H](O)[C@H](O)[C@H]1O)=C\C=C\C=C(C)\C=C\C=C(/C)C(=O)O[C@@H]1O[C@H](CO[C@@H]2O[C@H](CO)[C@@H](O)[C@H](O)[C@H]2O)[C@@H](O)[C@H](O)[C@H]1O [Crocin II] (compound dose: 10 uM),0.987 ± 0.09,0.907 ± 0.13
C=C(C)[C@@H]1CC[C@]2(C(=O)O[C@@H]3O[C@H](CO[C@@H]4O[C@H](CO)[C@@H](O[C@@H]5O[C@@H](C)[C@H](O)[C@@H](O)[C@H]5O)[C@H](O)[C@H]4O)[C@@H](O)[C@H](O)[C@H]3O)CC[C@]3(C)[C@H](CC[C@@H]4[C@@]5(C)CC[C@H](O[C@@H]6OC[C@H](O)[C@H](O)[C@H]6O[C@@H]6O[C@@H](C)[C@H](O)[C@@H](O)[C@H]6O)[C@@](C)(CO)[C@@H]5CC[C@]43C)[C@@H]12 [Pulchinenoside C] (compound dose: 10 uM),0.9971 ± 0.0034,1.03 ± 0.18
C[n+]1cccc(C(=O)[O-])c1 [Trigonelline hydrochloride] (compound dose: 10 uM),0.913,0.906 ± 0.16

SMILES,cell viability [1],kynurenine production [2]
CC(=O)OC1CCC2(C)C(CCC3(C)C2CC=C2C4C(C)C(C)CCC4(C(=O)O)CCC23C)C1(C)C (stereo unspecified) [Ursolic acid acetate] (compound dose: 10 uM),1.11 ± 0.14,0.771 ± 0.053
C=C(C)[C@H]1C=C[C@@](C)(O)CC1 [cis-Isolimonenol] (compound dose: 10 uM),0.972 ± 0.02,0.813 ± 0.11
CC(=O)O[C@@H]1CC[C@@]2(C)[C@@H](CC[C@]3(C)[C@@H]2C(=O)C=C2[C@@H]4[C@@H](C)[C@H](C)CC[C@]4(C)CC[C@]23C)[C@@]1(C)C(=O)O (compound dose: 10 uM),1.03 ± 0.031,1.06 ± 0.062
CC1(C)CC[C@]2(C(=O)O)CC[C@]3(C)C(=CC[C@@H]4[C@@]5(C)CC[C@H](O[C@@H]6O[C@H](C(=O)O)[C@@H](O)[C@H](O)[C@H]6O)C(C)(C)[C@@H]5CC[C@]43C)[C@@H]2C1 [Calenduloside E] (compound dose: 10 uM),1.07 ± 0.054,0.962 ± 0.087
CC(C)=CCC[C@@H](C)CC=O [(R)-(+)-Citronellal] (compound dose: 10 uM),1.07 ± 0.035,1.44 ± 0.056
CC(C)c1ccc2c(c1)CC[C@H]1[C@](C)(C(=O)O)CCC[C@]21C [Dehydroabietic acid] (compound dose: 10 uM),1.008 ± 0.0086,0.713 ± 0.23
CC1(C(=O)O)CCC2(C)CCC3(C)C(=CC(=O)C4C5(C)CCC(O)C(C)(C)C5CCC43C)C2C1 (stereo not drawn) [18β-Glycyrrhetinic acid] (compound dose: 10 uM),1.02 ± 0.17,1.09 ± 0.18
COC(=O)C1=CO[C@@H](O[C@@H]2O[C@H](CO)[C@@H](O)[C@H](O)[C@H]2O)[C@@H]2C(CO)=C[C@H](O)[C@H]12 [Methyl deacetylasperulosidate] (compound dose: 10 uM),0.956 ± 0.085,1.15 ± 0.1
CC(C)=CCC[C@](C)(O[C@@H]1O[C@H](CO)[C@@H](O)[C@H](O)[C@H]1O)[C@H]1CC[C@]2(C)[C@@H]1[C@H](O)C[C@@H]1[C@@]3(C)CC[C@H](O[C@@H]4O[C@H](CO)[C@@H](O)[C@H](O)[C@H]4O)C(C)(C)[C@@H]3CC[C@]12C [Ginsenoside F2] (compound dose: 10 uM),0.992 ± 0.033,0.818 ± 0.12
CC(C)(O[C@@H]1O[C@H](CO)[C@@H](O)[C@H](O)[C@H]1O)[C@@H]1CC[C@](C)([C@H]2[C@@H](O)C[C@@]3(C)[C@@H]4C[C@H](O)[C@H]5C(C)(C)[C@@H](O[C@@H]6OC[C@@H](O)[C@H](O)[C@H]6O)CC[C@@]56C[C@@]46CC[C@]23C)O1 [Isoastragaloside IV] (compound dose: 10 uM),0.924 ± 0.083,1.23 ± 0.33
COc1ccc2c(c1O)C(Cc1ccc(O)cc1)[N+](C)(C)CC2 (stereo unspecified) [Oblongine] (compound dose: 10 uM),0.969 ± 0.037,1.03 ± 0.071
C=C1CC[C@H]2[C@@H](/C=C(\C)C(=O)[C@@]3(OC(C)=O)C[C@H](C)[C@H](OC(=O)c4cccnc4)[C@@H]3[C@H]1OC(C)=O)C2(C)C [Euphorbia factor L8] (compound dose: 10 uM),1.1 ± 0.075,0.89 ± 0.083
CC1(C)CC[C@]2(C(=O)O)CC[C@]3(C)C(=CC[C@@H]4[C@@]5(C)CC[C@H](O)[C@@](C)(CO)[C@@H]5CC[C@]43C)[C@@H]2C1 [Hederagenin] (compound dose: 10 uM),1.06 ± 0.2,1.07 ± 0.014
"CCCCC/C=C/C=C/C(=O)O[C@H]1C(C)=C[C@]23C(=O)[C@@H](C=C(CO)[C@@H](O)[C@]12O)[C@H]1[C@@H](C[C@H]3C)C1(C)C [3-O-(2'E,4'EDecadienoyl)ingenol] (compound dose: 10 uM)",0.9682 ± 0.0024,0.812 ± 0.086
C/C=C(/C)C(=O)O[C@H]1C(C)=C[C@]23C(=O)[C@@H](C=C(CO)[C@@H](O)[C@]12O)[C@H]1[C@@H](C[C@H]3C)C1(C)C [Ingenol Mebutate] (compound dose: 10 uM),1.01 ± 0.026,0.691 ± 0.18
CC(C)=CCC[C@](C)(O)[C@@H]1CC=C(C)CC1 [alpha-Bisabolol] (compound dose: 10 uM),0.9925 ± 0.0046,0.79 ± 0.15
